# In PubChem BioAssay (Tox21):
# Results filed as inconclusive are left out. Active and inactive are the calls of the source. Unless noted, calls come from the whole dose curve; as a rule, active = well fitted curve in the direction sought with a large enough effect in the repeat runs; inconclusive = weak or mixed curves; inactive = no such curve, though single readings can be large; an effect the other way counts as inactive or inconclusive.
# Experiment: qHTS assay for small molecule activators of the heat shock response signaling pathway - cell viability counter screen (AID 743209); note: nearly all actives have a fitted effect of over 50% in size; note: potency is the fitted concentration of half-maximal effect
# Details: HSE-bla HeLa viability, CellTiter-Glo luminescence, 5 h; series mostly up to 62.6 µM; activity change, negative = cytotoxicity: at the top concentration
# Method in brief: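 Counter screen for cytotoxicity in HeLa HSE-bla reporter cells. Treatment was 5 h at 37 C; viability was detected by luminescent ATP assay (CellTiter-Glo) in the same wells as the beta-lactamase read.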
# % is set by controls: 0 for no effect and ±100 for the full control effect.
Structure (SMILES),Potency,"activity change, negative = cytotoxicity"
C[n+]1c2cc(N)ccc2cc2ccc(N)cc21 (tested in a mixture with another compound),29.8 µM (active),–
CC=O,22.9 µM (active),–
CCN(CC)CCNc1ccc(CO)c2sc3ccccc3c(=O)c12,–,9.25% (inactive)
Cc1cc2c(C(C)C)c(O)c(O)c(C=O)c2c(O)c1-c1c(C)cc2c(C(C)C)c(O)c(O)c(C=O)c2c1O,13.3 µM (active),–
CC(C)(C)c1cc(/C=C2\SC(=N)NC2=O)cc(C(C)(C)C)c1O,43.6 µM (active),–
ClC/C=C\CCl,–,-5.31% [at 81.1 µM] (inactive)
O=C(c1ccccc1)c1cc(Cl)ccc1O,–,-13.1% (inactive)
O=C(NO)c1ccccc1,–,-18.6% [at 81.1 µM] (inactive)
CN(C)c1ccc(N=NS(=O)(=O)O)cc1,–,30.3% [at 81.1 µM] (inactive)
CCCCCCCCCCCCCCNCCO,–,-5.77% (inactive)
CC1(C)C(=O)N(Br)C(=O)N1Br,–,0.933% (inactive)
CCCCCCCC/C=C\CCCCCCCC(=O)N(C)CC(=O)O,21.9 µM (active),–
C=CC(=O)OCC(O)COc1ccccc1 (configuration not stated),4.9 µM (active),–
C=CC(=O)OCCOCC(CC)(COCCOC(=O)C=C)COCCOC(=O)C=C,18.1 µM (active),–
CC(=O)OC(OC(C)=O)c1ccc([N+](=O)[O-])o1,19.8 µM (active),–
COc1cc(C(C)C)c2c(c1)S(=O)(=O)N(COc1cc(=O)n3cccc(OCCN4CCCCC4)c3n1)C2=O,–,2.56% [at 29.1 µM] (inactive)
O=C(O)Cc1ccc(OCCNC[C@H](O)c2ccccc2)cc1,–,-21.4% (inactive)
CCCCOc1ccc(C(=O)CCN2CCCCC2)cc1,–,-12.1% (inactive)
O=C(Nc1ccc(Cl)cc1)Nc1ccc(Cl)c(C(F)(F)F)c1,9.44 µM (active),–

# Experiment: qHTS assay for small molecule activators of the heat shock response signaling pathway (AID 743210; active = well fitted activation curve with a large enough effect in the signal ratio in the repeat runs, with a control signal flat, not every such curve was filed as active; the % refers to the signal ratio;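 note: HeLa cells with beta-lactamase reporter driven by heat shock elements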)
# Details: HeLa HSE-bla reporter, beta-lactamase ratio, 5 h; series mostly up to 62.6 µM; activation: at the top concentration
# Method in brief: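 Quantitative high-throughput format using an engineered HeLa line in which heat shock response elements drive beta-lactamase; after 5 h with compound, cells received a B/G FRET substrate and fluorescence was read.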
Structure (SMILES),activation,Potency
C[n+]1c2cc(N)ccc2cc2ccc(N)cc21 (tested in a mixture with another compound),0.16% (inactive),–
COc1ccc2sc(C(=O)Nc3nnn[nH]3)c(OC(C)C)c2c1,1.32% (inactive),–
Nc1ccc2cc3ccc(N)cc3nc2c1,–,inactive
ClC/C=C\CCl,0.521% [at 81.1 µM] (inactive),–
O=C(NO)c1ccccc1,-2.47% [at 81.1 µM] (inactive),–
CC1(C)C(=O)N(Br)C(=O)N1Br,-1.04% (inactive),–
COc1cc(C(C)C)c2c(c1)S(=O)(=O)N(COc1cc(=O)n3cccc(OCCN4CCCCC4)c3n1)C2=O,6.62% [at 29.1 µM] (inactive),–

# Experiment: qHTS assay to identify small molecule agonists of the peroxisome proliferator-activated receptor delta (PPARd) signaling pathway - cell viability counter screen (AID 743211); note: nearly all actives have a fitted effect of over 55% in size; note: potency is the fitted concentration of half-maximal effect
# Details: PPARd-bla HEK293H viability, CellTiter-Glo luminescence, 17 h; series mostly up to 62.6 µM; activity change, negative = cytotoxicity: at the top concentration
# Method in brief: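 Luminescent ATP viability assay (CellTiter-Glo, 30 min RT) in UAS-bla HEK293H cells carrying the PPAR delta reporter construct, 3000 cells/well, after a 17 h compound treatment at 37 C.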
Structure (SMILES),Potency,"activity change, negative = cytotoxicity"
CC=O,45.7 µM (active),–
CCN(CC)CCNc1ccc(CO)c2sc3ccccc3c(=O)c12,18.8 µM (active),–
c1cc2c3c(c1)ccc1cccc(c13)C2,56.1 µM (active),–
CN1CCN(C2Cc3ccccc3Sc3ccc(Cl)cc32)CC1 (configuration not stated),26.6 µM (active),–
NC(=O)c1nc(-c2cccc(-c3cc(F)ccc3OCC(F)(F)C(F)(F)F)c2)n[nH]1,49 µM (active),–
CCNc1nc(NC(C)CC)nc(OC)n1 (configuration not stated),–,-11.8% (inactive)
CN(C)CCCN1c2ccccc2CCc2ccccc21,30.9 µM (active),–
CC(C)(C)c1cc(/C=C2\SC(=N)NC2=O)cc(C(C)(C)C)c1O,21.9 µM (active),–
O=C(c1ccccc1)c1cc(Cl)ccc1O,–,-14.4% (inactive)
C=CC(=O)OCCC#N,–,-14.6% [at 81.1 µM] (inactive)
CCCCCCCCCCCCCCNCCO,–,-9% (inactive)
CC1(C)C(=O)N(Br)C(=O)N1Br,–,-2.76% (inactive)
C=CC(=O)OCC(O)COc1ccccc1 (configuration not stated),49 µM (active),–
CN(C)CCCN1c2ccccc2Sc2ccc(C(F)(F)F)cc21,29.8 µM (active),–
CC(=O)OC(OC(C)=O)c1ccc([N+](=O)[O-])o1,49.8 µM (active),–
COc1cc(C(C)C)c2c(c1)S(=O)(=O)N(COc1cc(=O)n3cccc(OCCN4CCCCC4)c3n1)C2=O,–,-21.9% [at 29.1 µM] (inactive)
O=C(O)Cc1ccc(OCCNC[C@H](O)c2ccccc2)cc1,–,-29.5% (inactive)
CCCCCCCCCCCCN(CCO)CCO,38.7 µM (active),–
CCCCOc1ccc(C(=O)CCN2CCCCC2)cc1,11.9 µM (active),–
O=C(Nc1ccc(Cl)cc1)Nc1ccc(Cl)c(C(F)(F)F)c1,13.3 µM (active),–
O=C1c2c(O)ccc(O)c2C(=O)c2c(NCCNCCO)ccc(NCCNCCO)c21,29.8 µM (active),–
